# Compound activity (PubChem)
# Only some compounds are listed: those with a hit (about 3.2% of all), similar ones and a draw of the others.
# MEKK2wt PB1 HTS: raises or lowers MEK5 binding to wildtype human MEKK2 PB1 domain. hit rate 1.1% among 290,000. bead flow cytometry, Alexa488-MEK5 binding to MEKK2 WT; actives lie on both sides. binding response (% of control), % at 10 µM. Q9Y2U5; in the data active = binding response below about 67% or above about 130%
# SKN-1 inh: inhibitors of C. elegans SKN-1 | C. elegans VP596 Pgst-4::GFP/RFP ratio, acrylamide-induced, 24 h | inhibition, % at 21.8 µM | hit rate 0.49% among 360,000 | AID 624304;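 active = interference check ratio from 0.5 to 1.5 plus GFP to RFP signal ratio inhibition reaching or exceeding a fixed threshold, cut at about 30% in these data, passing the limit was not always enough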
# NRP1-CendR mod: modulators of CendR peptide binding to human neuropilin-1 | FAM-RPARPAR peptide binding to NRP-1, fluorescence polarization | inhibition, % at 25 µM | hit rate 0.85% among 360,000 | AID 602438;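 active = inhibition or corrected inhibition above about 18%, plus a signal ratio from 0.5 to 1.5, limit read from the data, passing the limit was not always enough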
# Target sequence (O14786 whole entry, looked up): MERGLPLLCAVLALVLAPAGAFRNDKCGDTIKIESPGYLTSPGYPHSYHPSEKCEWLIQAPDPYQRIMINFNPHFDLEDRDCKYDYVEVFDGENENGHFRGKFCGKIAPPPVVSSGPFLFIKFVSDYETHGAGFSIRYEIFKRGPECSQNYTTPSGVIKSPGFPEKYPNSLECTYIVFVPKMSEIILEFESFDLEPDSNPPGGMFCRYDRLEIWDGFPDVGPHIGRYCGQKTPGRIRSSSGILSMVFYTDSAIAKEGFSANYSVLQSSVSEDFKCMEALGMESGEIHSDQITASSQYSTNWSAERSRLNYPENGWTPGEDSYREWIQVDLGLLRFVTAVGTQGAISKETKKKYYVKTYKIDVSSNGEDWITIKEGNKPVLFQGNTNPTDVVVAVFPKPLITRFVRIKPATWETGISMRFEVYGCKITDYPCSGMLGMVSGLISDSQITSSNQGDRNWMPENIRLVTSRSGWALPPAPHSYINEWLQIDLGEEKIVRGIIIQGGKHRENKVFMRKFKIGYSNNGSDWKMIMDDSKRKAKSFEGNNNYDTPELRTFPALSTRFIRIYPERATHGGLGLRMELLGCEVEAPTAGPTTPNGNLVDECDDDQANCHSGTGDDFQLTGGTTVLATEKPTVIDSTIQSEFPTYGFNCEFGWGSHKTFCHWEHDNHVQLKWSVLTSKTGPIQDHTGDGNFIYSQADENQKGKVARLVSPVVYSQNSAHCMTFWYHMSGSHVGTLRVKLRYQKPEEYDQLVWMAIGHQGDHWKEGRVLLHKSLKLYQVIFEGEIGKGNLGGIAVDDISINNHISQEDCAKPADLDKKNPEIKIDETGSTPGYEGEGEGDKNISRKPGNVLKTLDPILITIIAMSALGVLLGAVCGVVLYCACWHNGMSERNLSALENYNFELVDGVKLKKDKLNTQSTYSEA
# MEKK2mut PB1 HTS: signal of MEK5 binding to mutant human MEKK2 PB1 domain | bead flow cytometry, Alexa488-MEK5 binding to MEKK2 mutant | percent response, % at 10 µM | hit rate 0.35% among 290,000 | AID 1530; in the data active = percent response above about 24%, passing the limit was not always enough
# MEKK3 PB1 HTS: modulators (inhibitors or enhancers) of MEK5 binding to human MEKK3 PB1 domain | bead-based flow cytometry, Alexa488-MEK5 binding to MEKK3; actives lie on both sides; 0 = blocked by unlabeled MEK5, 100 = vehicle | hit rate 1.4% among 290,000 | binding response (% of control), % at 10 µM | Q99759 | AID 1529;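 active = binding response more than 3 SD above or below the average of its plate-row segment, actives on both sides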;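 note: Alexa488 bead fluorescence after subtracting the streptavidin-only scavenger bead signal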
# MEKK2wt confirm: raises or lowers MEK5 binding to wildtype human MEKK2, retest; shares compounds with MEKK3 PB1 HTS; bead flow cytometry, Alexa488-MEK5 binding to MEKK2 WT; actives lie on both sides; binding response (% of control), % at 10 µM; hit rate 2.4% among 5,900; AID 1892; in the data active = binding response below about 16% or above about 210%; inactive = in between
# MEKK2mut confirm: signal of MEK5 binding to mutant human MEKK2, retest. shares compounds with MEKK3 PB1 HTS. bead flow cytometry, Alexa488-MEK5 binding to MEKK2 mutant. percent response, % at 10 µM. hit rate 2% among 5,900; in the data active = percent response mostly above about 71%, no sharp cut-off; inactive = mostly below about 38%;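 note: higher means compound restores mutant binding toward wildtype level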
# MEKK3-MEK5 inh: confirmation of inhibitors of MEK5 binding to human MEKK3. shares compounds with MEKK3 PB1 HTS. bead flow cytometry, Alexa488-MEK5 binding to MEKK3; stronger effect = lower value. binding response (% of control), % at 10 µM. hit rate 1.8% among 5,900. AID 1894;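 active = binding response below 72% of control, or above a set upper limit, though filed actives all read lower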;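 note: 100% = DMSO only wells and 0% = binding blocked by excess unlabeled MEK5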
# * = called active by the depositor; x = no result given; [ ] = remark or other dose.
SMILES,MEKK2wt PB1 HTS,SKN-1 inh,NRP1-CendR mod,MEKK2mut PB1 HTS,MEKK3 PB1 HTS,MEKK2wt confirm,MEKK2mut confirm,MEKK3-MEK5 inh
CC1CCCC(NC(=O)CSc2ncnc3ccccc23)C1C (stereo not drawn),x,-12.5,-14.4,x,x,x,x,x
N#Cc1c(-c2ccc3c(c2)OCO3)csc1N,116.0,-18.6,-15.1,6.0,123.0*,105.0,4.0,105.0
COc1ccc(NC(=O)c2[nH]c(C)c(C(C)=O)c2C)cc1S(=O)(=O)N1CCOCC1,105.0,-3.7,8.3,0.0,129.0*,102.0,-3.0,103.0
O=C(NCCCn1ccnc1)/C(=C\c1cccs1)NC(=O)c1cccs1,116.0,6.6,-0.1,0.0,130.0*,100.0,-5.0,101.0
Cc1ccc(C(C#N)c2ccc(C(=O)c3ccc(F)cc3)cc2)cc1 (stereo not drawn),101.0,-25.0,33.4*,7.0,107.0,x,x,x
N#CNC(=Nc1cccc(F)c1)SCc1cccc(F)c1,107.0,-10.8,1.3,1.0,136.0*,105.0,2.0,100.0
Cc1ccccc1N1C(=O)c2cccc3cccc(c23)C1=O,107.0,3.3,-4.4,26.0*,106.0,104.0,2.0,106.0
CC(C)CN(C(=O)CN1CCN(c2ccc(F)cc2)CC1)c1c(N)n(CC(C)C)c(=O)[nH]c1=O,89.0,1.4,7.7,10.0,98.0,x,x,x
O=C(Nc1ccccn1)C(=O)Nc1ccccn1,124.0,2.5,6.8,18.0,125.0,x,x,x
CCC/C=C1/CCCOC(C(=O)NCCNCCO)(C(F)(F)F)C1 (stereo not drawn),81.0,-4.2,10.3,-7.0,71.0*[inhibitor],97.0,3.0,97.0
c1ccc(OCCn2c(-c3ccco3)nc3ccccc32)cc1,95.0,8.3,-35.5,-1.0,96.0,x,x,x
CCc1cccc(C)c1NC(=O)CN(C)S(=O)(=O)c1ccc(-c2ccc(=O)[nH]n2)s1,103.0,-1.8,8.2,0.0,101.0,x,x,x
N/C(=N\OS(=O)(=O)c1ccc2ccccc2c1)c1cccnc1,104.0,-2.3,1.2,1.0,83.0,x,x,x
Cn1ncc(Cl)c1C(=O)N1CCN(c2ccc(Cl)c(Cl)c2)CC1,103.0,-1.6,4.8,3.0,103.0,x,x,x
CCOC(=O)C(=O)N(C)c1c(CC)nc2c(OCc3cccc(OC)c3)cccn12,x,7.3,7.9,x,x,x,x,x
COC(=O)CCC(=O)OC1(C)C(=O)C2=CN(Cc3ccco3)C(c3ccc(OC)cc3)=CC2=C(Br)C1=O (stereo not drawn),86.0,x,x,-4.0,85.0,x,x,x
O=C(NCc1nc(-c2ccc(C(F)(F)F)cc2)no1)Nc1cc(Cl)cc(Cl)c1,179.0*,-26.3,0.6,52.0*,136.0*,151.0,46.0,108.0
Cc1cc(C)n2nc(C(=O)OCC(=O)Nc3cc(S(=O)(=O)N4CCOCC4)ccc3Cl)nc2n1,x,-11.4,-1.0,x,x,x,x,x
COC(=O)C1C2CC(=O)C(C2)C1C(=O)OC (stereo not drawn),x,7.3,2.8,x,x,x,x,x
COc1ccc(CCNCc2cc(C)n(-c3ccc(OC)cc3)c2C)cc1,184.0*,11.1,-3.7,61.0*,97.0,148.0,22.0,99.0
CN(C)CCCN(C(=O)CCc1ccccc1)c1nc2ccc(Br)cc2s1,233.0*,6.8,-12.4,43.0,113.0,176.0,42.0,108.0
CC(C)(C)OC[C@H](NC(=O)c1[nH]cnc1C(=O)Nc1ccccc1F)C(=O)OC(C)(C)C,x,5.0,-13.6,x,x,x,x,x
CC1(CCc2ccccc2)NC(=O)NC1=O (stereo not drawn),x,16.8,10.2,x,x,x,x,x
Cc1nn(CC(=O)OCCOc2ccc(Br)cc2)c(C)c1[N+](=O)[O-],66.0,-7.6,-6.1,-4.0,50.0*[inhibitor],101.0,1.0,99.0
Cc1cc(OCC(=O)Nc2ccc(CN3CCOCC3)cc2)c2c(C)c(C)c(=O)oc2c1,107.0,-3.1,7.0,2.0,104.0,x,x,x
Cc1ccc(-c2c[n+](CC(=O)Nc3nc(-c4ccc(F)cc4)cs3)c3n2CCC3)cc1,226.0*,4.2,4.8,76.0*,109.0,199.0,76.0*,115.0
O=C(CSc1n[nH]c(=O)[nH]c1=O)c1ccccc1[N+](=O)[O-],70.0,-16.3,-12.8,-33.0,64.0*[inhibitor],102.0,3.0,107.0
CCOc1ncccc1C(=O)N=C1SCCN1C(=O)c1cccnc1OCC,140.0,-11.6,6.2,7.0,158.0*,103.0,0.0,108.0
Cc1c(Cl)cnc(NC(=O)COC(=O)Cc2coc3ccc4ccccc4c23)c1Cl,102.0,15.3,-5.2,0.0,131.0*,80.0,-14.0,84.0
